Most compounds without a hit are left out; they make up all but 0.73% or so of the library.
Y pestis TopoI – inhibitors of Yersinia pestis topoisomerase I. 360,000 compounds, 0.064% hits. activity, % at 10 µM. Y. pestis Topo-I cleavage product accumulation, plate reader. AID 504884; in the data active = activity above about 50%, passing the limit was not always enough; inconclusive = no clear call, values can overlap the other calls
BioA inh-1 – blocks M. tuberculosis BioA enzyme activity; purified M. tuberculosis BioA enzyme, plate reader; inhibition, % at 9.99 µM; 360,000 compounds, 0.096% hits; in the data active = inhibition above about 40%; inconclusive = no clear call, values can overlap the other calls
BH1578 lux ind – inducers of Vibrio cholerae quorum light production without autoinducers; activation, % at 18.7 µM; AID 588436; 350,000 compounds, 0.16% hits; V. cholerae BH1578 lux reporter, luminescence, 6 h; in the data active = activation mostly above about 9.7%, no sharp cut-off; inconclusive = no clear call, values can overlap the other calls; inactive = mostly below about 3.7%
VHR inh abs – blocks human VHR1 dual specificity phosphatase; P51452; recombinant VHR phosphatase, pNPP absorbance; inhibition, % at 13.3 µM; 290,000 compounds, 0.52% hits; AID 1654; in the data active = inhibition above about 50%
TcdB GH inh – inhibitors of Clostridioides difficile toxin B glycohydrolase; P18177; TcdB glycohydrolase enzymatic assay, plate reader; inhibition, % at 9.99 µM; 350,000 compounds, 0.24% hits; AID 652162; in the data active = inhibition above about 10%
Target sequence (P18177 whole entry, looked up): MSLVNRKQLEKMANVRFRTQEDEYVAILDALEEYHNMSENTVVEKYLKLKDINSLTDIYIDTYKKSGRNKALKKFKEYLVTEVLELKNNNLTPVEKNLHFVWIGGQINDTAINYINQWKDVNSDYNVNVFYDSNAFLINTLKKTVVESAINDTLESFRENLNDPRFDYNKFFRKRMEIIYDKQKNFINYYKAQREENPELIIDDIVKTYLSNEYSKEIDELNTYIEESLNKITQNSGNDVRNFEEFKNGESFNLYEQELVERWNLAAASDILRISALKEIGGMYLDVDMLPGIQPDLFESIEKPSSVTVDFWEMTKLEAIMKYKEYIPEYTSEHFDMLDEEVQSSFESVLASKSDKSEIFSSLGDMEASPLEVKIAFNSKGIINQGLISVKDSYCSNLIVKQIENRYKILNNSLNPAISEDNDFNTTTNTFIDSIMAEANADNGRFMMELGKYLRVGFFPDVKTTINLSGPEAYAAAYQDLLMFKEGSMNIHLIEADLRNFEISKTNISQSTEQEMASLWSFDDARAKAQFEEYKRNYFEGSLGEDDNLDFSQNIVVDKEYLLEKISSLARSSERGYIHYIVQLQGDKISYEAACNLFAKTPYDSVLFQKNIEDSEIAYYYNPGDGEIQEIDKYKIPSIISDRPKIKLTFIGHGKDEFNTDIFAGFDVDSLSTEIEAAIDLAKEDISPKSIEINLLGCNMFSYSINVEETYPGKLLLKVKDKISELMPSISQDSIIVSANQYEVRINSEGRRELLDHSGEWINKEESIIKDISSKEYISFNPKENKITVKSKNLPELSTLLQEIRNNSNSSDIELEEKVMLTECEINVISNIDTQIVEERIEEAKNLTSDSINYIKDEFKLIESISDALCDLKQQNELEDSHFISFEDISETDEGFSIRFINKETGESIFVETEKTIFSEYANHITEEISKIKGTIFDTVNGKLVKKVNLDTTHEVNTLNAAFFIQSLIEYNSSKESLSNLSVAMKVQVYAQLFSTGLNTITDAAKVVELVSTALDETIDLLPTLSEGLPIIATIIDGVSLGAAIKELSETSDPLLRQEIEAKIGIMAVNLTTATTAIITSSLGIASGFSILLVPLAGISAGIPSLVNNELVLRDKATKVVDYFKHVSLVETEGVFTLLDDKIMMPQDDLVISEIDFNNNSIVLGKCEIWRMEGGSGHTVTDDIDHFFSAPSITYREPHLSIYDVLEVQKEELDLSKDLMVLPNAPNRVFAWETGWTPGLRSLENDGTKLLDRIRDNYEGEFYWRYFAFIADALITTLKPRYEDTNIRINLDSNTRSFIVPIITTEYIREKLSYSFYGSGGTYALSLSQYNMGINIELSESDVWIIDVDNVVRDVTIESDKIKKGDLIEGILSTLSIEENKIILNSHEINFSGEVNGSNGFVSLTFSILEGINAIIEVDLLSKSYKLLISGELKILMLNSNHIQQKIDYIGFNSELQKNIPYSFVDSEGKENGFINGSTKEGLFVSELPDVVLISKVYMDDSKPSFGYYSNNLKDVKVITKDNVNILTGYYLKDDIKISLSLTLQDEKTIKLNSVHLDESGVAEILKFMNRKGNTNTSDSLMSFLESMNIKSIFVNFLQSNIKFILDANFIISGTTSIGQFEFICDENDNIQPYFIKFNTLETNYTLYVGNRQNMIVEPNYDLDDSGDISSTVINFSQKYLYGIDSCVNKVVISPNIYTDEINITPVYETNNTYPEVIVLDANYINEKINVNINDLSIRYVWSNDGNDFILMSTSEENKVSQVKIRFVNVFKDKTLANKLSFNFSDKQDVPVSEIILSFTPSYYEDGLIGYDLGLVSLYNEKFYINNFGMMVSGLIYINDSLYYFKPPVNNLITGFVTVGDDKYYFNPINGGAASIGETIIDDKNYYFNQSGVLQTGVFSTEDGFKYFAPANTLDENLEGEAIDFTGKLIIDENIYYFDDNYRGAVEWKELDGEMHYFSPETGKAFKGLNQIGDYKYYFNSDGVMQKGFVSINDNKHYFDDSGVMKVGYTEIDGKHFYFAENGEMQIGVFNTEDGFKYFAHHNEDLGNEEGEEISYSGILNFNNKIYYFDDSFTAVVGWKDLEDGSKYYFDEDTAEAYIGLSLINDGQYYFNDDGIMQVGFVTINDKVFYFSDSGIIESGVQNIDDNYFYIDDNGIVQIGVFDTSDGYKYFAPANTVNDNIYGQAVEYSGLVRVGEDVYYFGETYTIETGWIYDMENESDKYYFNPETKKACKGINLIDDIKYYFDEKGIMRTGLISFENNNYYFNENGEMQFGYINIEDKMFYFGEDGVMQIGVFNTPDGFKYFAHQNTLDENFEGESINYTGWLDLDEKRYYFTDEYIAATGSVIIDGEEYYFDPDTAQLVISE
BioA inh-2 – Mtb BioA enzyme inhibition; shares compounds with BioA inh-1; purified BioA enzyme, plate reader, dose response; max activity, %; 310 tested, under 10 active;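 note: top concentration of the dilution series was 10 µM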
HepG2 tox 2 – HepG2 viability loss; shares compounds with BioA inh-1; max activity, %; HepG2 cytotoxicity, plate reader; AID 651898; 310 tested, under 10 active
3T3 cytotox 5 – NIH3T3 viability loss; shares compounds with BioA inh-1; NIH3T3 cytotoxicity, plate reader; activity change, negative = cytotoxicity, % at 26 µM; 310 tested, under 10 active; AID 651900
* hit, by the source's call; i = inactive; ? = inconclusive; . = no result given; [ ] = dose if it differs, or a comment. Unless noted, the rule behind the calls is not given here.

SMILES	Y pestis TopoI	BioA inh-1	BH1578 lux ind	VHR inh abs	TcdB GH inh	BioA inh-2	HepG2 tox 2	3T3 cytotox 5
CSc1ncccc1C(=O)N1CCN(S(=O)(=O)c2ccc(C)cc2)CC1	2.7	-1.3	i	25.9	8.3	.	.	.
C[C@@H]1CN([C@@H](C)CO)S(=O)(=O)c2ccc(C#C[C@@H](C)O)cc2O[C@H]1CN(C)Cc1ccccn1	.	1.7	.	.	0.0	.	.	.
O=C(N[C@@H]1CC[C@H](CCn2cc(-c3cccnc3)nn2)O[C@@H]1CO)c1ccccc1F	.	60.0*	.	.	-0.2	5.3	i	7.1
COc1cccc(CNC(=O)CSc2nc3c(oc4ccccc43)c(=O)n2CC2CCCO2)c1 (stereo not drawn)	-5.7	-1.2	-0.3	.	0.8	.	.	.
O=C(C1CC1)N1CC[C@@H]2[C@H](CO)Nc3ccc(Br)cc3[C@@H]21	.	84.5*	.	.	-1.0	?	i	-4.9
COc1ccc(NC(=O)c2cnc(C)cn2)cc1-n1cnnn1	-5.1	51.2*	i	3.5	.	-7.1	32.0	7.8
COCCNC(=O)C[C@@H]1CC[C@@H]2[C@H](COc3ccc(NC(=O)Nc4cccc(F)c4)cc3C(=O)N2C)O1	.	44.7*	.	.	0.4	?	i	8.8
O=C(Nc1ncc2c(n1)CC(c1cccc(Cl)c1)CC2=O)c1ccco1 (stereo not drawn)	3.2	60.7*	0.7	-5.5	1.0	-5.4	16.0	0.5
Fc1ccc(-c2ccc3c(c2)C2CC3CCN2)cc1 (stereo not drawn)	-3.0	66.3*	-0.7	.	1.3	-4.8	15.5	-2.1
COc1ccc(NC(=O)/C(C#N)=C\c2ccc(N3CCOCC3)o2)cc1	0.5	.	-0.8	19.8	0.5	.	.	.
NC(=S)N=Nc1c(O)n(Cc2ccccc2)c2ccccc12	11.9	-0.2	-0.3	-9.6	-0.3	.	.	.
COCCNC(=O)C[C@H]1C[C@H]2c3cc(NS(=O)(=O)c4ccc(F)cc4)ccc3O[C@H]2[C@@H](CO)O1	.	-2.5	.	.	.	.	.	.
Cc1ccccc1NC(=O)Nc1cc(S(N)(=O)=O)ccc1C	6.8	-0.7	0.0	6.0	1.1	.	.	.
O=C(Nc1cccc(F)c1)N1CC(=O)N2[C@@H](CO)[C@H](c3ccc(C#CC4CC4)cc3)[C@@H]2C1	.	.	.	.	1.2	.	.	.
CCNC(=O)C[C@H]1CC[C@@H]2[C@H](COC[C@H](O)CN2S(=O)(=O)c2ccccc2F)O1	.	-1.2	.	.	-0.2	.	.	.
CCOC(=O)c1ccc2c(c1)nc(SCc1cn3ccsc3n1)n2CC	34.4	53.3*	-2.4	5.0	.	-7.4	11.0	-8.1
CN(C)C(=O)[C@H]1[C@H](CO)[C@H]2Cn3c(ccc(/C=C/c4ccccc4)c3=O)[C@H]2N1C(=O)c1cccnc1	.	0.8	.	.	1.3	.	.	.
O=C(Nc1ccccc1)N1CCN(Cc2ccc3c(c2)OCO3)CC1	3.7	76.1*	-0.3	25.0	1.2	7.1	?	?
COC(=O)c1nc(-c2ccc3c(n2)C(=O)C(N)=C(OC)C3=O)c(N)c(-c2ccc(OC)c(OC)c2O)c1C	-5.5	0.1	11.5	0.4	-0.1	.	.	.
Cc1cc(C(=O)Nc2ccccc2Cl)c2ccccc2n1	-1.1	-2.0	-0.5	-10.7	1.1	.	.	.
Cc1cccc(-c2ccc3c(c2)C2CC3CCN2)c1 (stereo not drawn)	8.3	55.6*	-1.4	.	1.9	-11.1	-9.0	-8.4
COc1cccc(-c2ccc3c(c2)[C@H]2[C@H](CCN2C(=O)C2CCC2)[C@@H](CO)N3)c1	.	59.8*	.	.	.	-9.9	i	-2.2
COc1ccccc1/C=N/NC(=O)CO	-1.1	.	-0.2	22.3	3.0	.	.	.
O=C(CSc1nc2ccccc2c(=O)n1-c1ccccc1)N1CCN(CCO)CC1	-5.9	50.0*	-3.0	39.3	.	-5.3	?	0.4
C[C@@H]1CN([C@@H](C)CO)C(=O)c2cc(NS(=O)(=O)c3cn(C)cn3)ccc2O[C@@H](C)CCCCO[C@@H]1CN(C)C(=O)C1CCCCC1	.	0.1	.	.	-0.8	.	.	.
SMILES	Y pestis TopoI	BioA inh-1	BH1578 lux ind	VHR inh abs	TcdB GH inh	BioA inh-2	HepG2 tox 2	3T3 cytotox 5
Cc1nc2sc(C(c3ccc(Cl)cc3)N3CCN(c4ccccc4F)CC3)c(O)n2n1 (stereo not drawn)	-1.8	43.4*	-6.2	17.9	.	9.9	-4.8	-4.2
CCOc1ccc(C(=O)Nc2cc3c(cc2N2CCCC2)n(CC)c(=O)n3CC)cc1OCC	-1.9	57.2*	i	61.7	-0.1	-10.0	-11.8	-13.7
COc1ccc(C2CC(=O)c3cnc(NC(=O)c4ccco4)nc3C2)cc1 (stereo not drawn)	2.4	2.6	i	7.4	0.3	.	.	.
O=C(Nc1ccc(F)cc1)Nc1ccc2c(c1)[C@H]1C[C@@H](CC(=O)N3CCCCC3)O[C@H](CO)[C@H]1O2	.	-2.5	.	.	.	.	.	.
O=C(Cc1ccncc1)N1CC[C@@H]2[C@H](CO)Nc3ccc(Br)cc3[C@@H]21	.	16.0	.	.	.	.	.	.
Cc1ccc(C(=O)N2N=C(c3cccc(NS(C)(=O)=O)c3)CC2c2cccs2)cc1 (stereo not drawn)	5.8	2.2	-0.7	30.8	0.5	.	.	.
CO[C@H]1CN(C)C(=O)c2ccc(NC(C)=O)cc2OC[C@@H](C)N(C(=O)C2CCCCC2)C[C@H]1C	.	53.4*	.	.	0.6	-2.9	i	2.6
CCCc1c(OCCCOc2ccc(OCC(=O)O)cc2)ccc(C(C)=O)c1O	6.4	79.2*	-0.6	.	0.9	-8.5	7.3	2.1
C[C@@H](C(=O)N1CCN(Cc2ccc3c(c2)OCO3)CC1)n1nnc2ccccc2c1=O	-0.1	70.1*	1.4	-12.2	0.9	-9.0	-10.1	-2.3
CCC(=O)N1C[C@@H]2[C@H](c3ccccc31)[C@H](CO)N2C(=O)CC	.	-2.9	.	.	8.9	.	.	.
O=C(O)C[C@@H]1CC[C@H](NC(=O)c2ccncc2)[C@@H](CO)O1	.	-1.6	.	.	0.3	.	.	.
O=C(N[C@H]1CC[C@H](CCn2cc(-c3cccnc3)nn2)O[C@H]1CO)c1ccccc1F	.	7.3	.	.	0.1	.	.	.
C[C@@H]1CN([C@@H](C)CO)C(=O)c2cc(C3=CCCCC3)cnc2O[C@H]1CN(C)C(=O)Nc1ccc(F)cc1	.	1.7	.	.	0.3	.	.	.
CN(Cc1ccccc1)C(=O)CCS(=O)(=O)c1ccc2c(c1)NC(=O)CS2	16.4	40.7*	-0.4	2.2	.	8.4	18.1	8.5
O=C(c1ccncc1)N1CC[C@@H]2[C@@H](CO)Nc3ccc(Br)cc3[C@@H]21	.	47.6*	.	.	.	-5.5	i	-2.4
C[C@@H]1CCCCO[C@H](CN(C)C(=O)c2ccccc2)[C@@H](C)CN([C@@H](C)CO)C(=O)c2cc(NC(=O)NC3CCCCC3)ccc2O1	.	-0.3	.	.	-0.9	.	.	.
Cc1cc(NC(=O)CN(C)S(=O)(=O)c2cnc[nH]2)ccc1Br	7.7	41.6*	0.5	3.7	-0.2	3.0	5.5	-4.1
C[C@H]1CN([C@@H](C)CO)C(=O)c2cc(NC(=O)Nc3ccc(F)cc3)ccc2O[C@@H]1CN(C)Cc1ccc(Oc2ccccc2)cc1	.	-1.1	.	.	0.5	.	.	.

Screens: PubChem, several laboratories
